Laboratory results published in PubChem BioAssay AID2058 (Sanford-Burnham Center for Chemical Genomics, 2009).
The whole screen tested about 290,000 compounds, of which about 150 (0.052%) were called active. What follows is part of a selection rich in actives, with near analogues and random picks from the rest. Potency and affinity values are given separately. Unmarked numbers belong to inactive results.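 Rule for the calls: active = inhibition of at least 50% with at least 30 cells and total cytoplasm GFP at most 10,000,000; inconclusive = under 30 cells or total GFP of 10,000,000 plus; inactive = the rest.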

These compounds were tested against G-protein coupled receptor 35 (Homo sapiens) (UniProt Q9HC97) (assay: inhibition of zaprinast-stimulated GPR35 beta-arrestin translocation – imaging, U2OS, beta-arrestin-GFP, zaprinast agonist, primary screen (AID 2058)). Conditions: zaprinast antagonism, at 10 µM, active compounds read high.
Chain of G-protein coupled receptor 35 (Homo sapiens) (Q9HC97 whole entry, looked up): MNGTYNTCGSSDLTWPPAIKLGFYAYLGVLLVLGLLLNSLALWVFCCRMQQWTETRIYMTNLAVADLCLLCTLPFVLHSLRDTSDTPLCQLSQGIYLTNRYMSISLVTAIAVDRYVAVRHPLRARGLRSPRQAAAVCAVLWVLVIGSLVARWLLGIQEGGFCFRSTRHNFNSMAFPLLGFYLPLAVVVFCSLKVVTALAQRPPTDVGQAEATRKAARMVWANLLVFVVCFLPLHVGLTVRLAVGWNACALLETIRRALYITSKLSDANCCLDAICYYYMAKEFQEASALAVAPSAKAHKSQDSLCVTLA
Compound `COc1cccc(/C=c2\s/c(=C/C(=O)c3ccc(C)cc3)[nH]c2=O)c1OC` has an inhibition of -9.9%.
`COc1ccc(C(=O)/C=C/c2ccc(N3CCCCC3)c([N+](=O)[O-])c2)cc1` showed an inhibition of 2.4%.
`COc1ccc(/C=C2\OC(=S)N(C)C2=O)cc1` gave an inhibition of 22.6%.
For `S=c1nc(-c2ccccc2)n(Cc2cccnc2)c2c1CCCC2`, the inhibition was 14.8%.
`O=C(Cn1cccc1C(=O)c1ccccc1)NCCCc1ccccc1` gave an inhibition of 3.3%.
Compound `CC(=O)Nc1ccc(C(=O)/C=C/c2ccco2)cc1` has an inhibition of -4.1%.
`N#C/C(=C/c1ccc(N2CCOCC2)o1)c1ccc(Br)cc1` showed an inhibition of 37.8%.
`CS(=O)(=O)N1N=C(c2ccc(Br)cc2)CC1c1ccc2c(c1)OCO2` (stereo not given) was tested, and the inhibition was 20.6%.
`Nc1c(S(=O)(=O)c2cccs2)c2nc3ccccc3nc2n1CC1CCCO1` (stereo not given) gave an inhibition of 4.2%.
For `CCOC(=O)C1=C(Cc2ccc(F)cc2)C(=O)c2ccccc2C1=O`, the inhibition was 11.7%.
`CC1CCN(S(=O)(=O)c2cccc(S(=O)(=O)N3CCCC3)c2)CC1` was tested, and the inhibition was 4.8%.
In the case of `Cc1ccc(-c2cc(-c3ccco3)c3c(N)c(C(=O)NN)oc3n2)cc1`, the inhibition is reported as -7.6%.
For `CC(C)N1CC=C2C(C#N)=C(N)C(C#N)(C#N)C(c3ccccc3)C2C1` (stereo not given), the inhibition was 69% (active).
With `CCCCc1ccc(/C=C2\C(=O)c3ccccc3C(O)=C2C(=O)OCC)cc1` the inhibition was 59% (active).
Compound `Cc1ccc(/C(C#N)=C\c2ccc(N3CCOCC3)o2)cc1` has an inhibition of 27.2%.
Compound `Cc1[nH]c2ccccc2c1/C=C/C(=O)c1ccccc1` has an inhibition of 4.5%.
`COc1ccc(-c2nnc(-c3ccc(OCC(C)C)cc3)o2)cc1` gave an inhibition of 4.6%.
`CC(=O)Nc1cccc(NC(=O)Cc2ccc3ccccc3c2)c1` was tested, and the inhibition was 0.8%.
For `O=S(=O)(Nc1nc2ccccc2nc1-[n+]1ccccc1)c1ccc(Cl)cc1`, the inhibition was -1.7%.
Compound `O=C(/C=C/c1ccc2ccccc2n1)c1cc(Cl)ccc1O` has an inhibition of 7.6%.
Compound `O=C(Cc1cccc2ccccc12)Nc1cc(Cl)ccc1C(=O)O` has an inhibition of -3.5%.
`COc1ccccc1NC(=O)N1CCN(Cc2ccc3c(c2)OCO3)CC1` showed an inhibition of -7.3%.
Compound `CCN(CC)c1ccc(/C=C(/C#N)C(=O)NC(C)C)o1` has an inhibition of 14.3%.
Compound `Cc1ccc(/C=C2/SC(=S)N(CCCC(=O)Nc3ccc(O)cc3)C2=O)cc1` has an inhibition of 36.2%.
Compound `CC(=O)n1cc(N(C(=O)CCl)c2ccc([N+](=O)[O-])cc2)c2ccccc21` has an inhibition of -2.4%.
In the case of `Cc1ccc(OCC(=O)N2CCN(C(=O)c3ccncc3)CC2)cc1`, the inhibition is reported as -6.5%.
Work on `COC(=O)c1[nH]c2cccc(C)c2c1NC(=O)CN1CCN(C(=O)c2ccco2)CC1` yielded an inhibition of 21.8%.
In the case of `Cc1cccc(Oc2ncnc3onc(C)c23)c1`, the inhibition is reported as -0.9%.
`CSc1ccc(-c2sc(Nc3ccccc3)n[n+]2-c2ccc(F)cc2)cc1` showed an inhibition of -7.7%.
For `COc1ccc(OC)c(N(CC(=O)Nc2ccc3c(c2)OCCO3)S(C)(=O)=O)c1`, the inhibition was -8.2%.
`COc1ccc(C(=O)NCCc2nnc(SCC(=O)Nc3ccc(Br)cc3)n2C)cc1` gave an inhibition of 0.4%.
`O=S(=O)(Nc1ccc(N=Nc2ccccc2)cc1)c1ccccc1` showed an inhibition of -12.2%.
In the case of `CCN(CC)c1ccc(/C=C(\C#N)c2nc(-c3cccs3)c(NC(C)=O)s2)cc1`, the inhibition is reported as 70.6% (active).
`O=c1cc(N=Nc2ccc(Cl)cc2)[nH]c(=O)[nH]1` was tested, and the inhibition was 52.2% (active).
`COc1ccc(C)cc1Nc1n[n+](-c2ccccc2)c(-c2ccc(SC)cc2)s1` gave an inhibition of 20.4%.
Compound `N#Cc1cccc(NC(=O)NCCc2c[nH]c3ccccc23)c1` has an inhibition of -5.4%.
With `COc1cc(/C=C2/SC(=S)N(Cc3ccccc3)C2=O)cc(Cl)c1O` the inhibition was 74.4% (active).
For `COc1ccc(OC)c(NC(=O)C2CCN(S(=O)(=O)c3cccs3)CC2)c1`, the inhibition was 4.3%.
`O=C(CCCN1C(=O)/C(=C\c2ccccc2)SC1=S)Nc1ccc(O)cc1C(=O)O` showed an inhibition of -10%.
Compound `COc1ccc(C(=O)/C=C/c2ccc(N(C)C)cc2)c(OC)c1` has an inhibition of 21.5%.
`CCC(=O)Nc1ccc(C(=O)NNC(=O)c2ccc(C)cc2)cc1` showed an inhibition of 9.3%.
With `Cc1cccc(NC(=O)C2CCN(S(=O)(=O)c3cccc4nonc34)CC2)c1` the inhibition was -1.2%.
Work on `COc1ccc(NC(=O)COC(=O)C2CC(=O)N(c3ccc(C)cc3)C2)cc1` (stereo not given) yielded an inhibition of -10.1%.
For `O=C(CCN1C(=O)S/C(=C\c2ccc(Cl)cc2)C1=O)Nc1ccc(C(=O)O)cc1`, the inhibition was 4.2%.
In the case of `COc1cc(C(=S)N2CCOCC2)ccc1OC(=O)c1cc([N+](=O)[O-])c(C)c([N+](=O)[O-])c1`, the inhibition is reported as 10.7%.
Work on `O=C(Nc1ccc(C2=NCCN2)cc1)c1ccc(Cl)c(C(=O)Nc2ccc(C3=NCCN3)cc2)c1` yielded an inhibition of 13.7%.
In the case of `NC(=O)c1cc2cc([N+](=O)[O-])ccc2oc1=O`, the inhibition is reported as -20%.
Compound `Brc1ccc(N=C/C=C/C=C/Nc2ccc(Br)cc2)cc1` has an inhibition of 40.6%.
Compound `Cc1nc(N2CCC(C)CC2)c2c(C)c(C(=O)Nc3ccc(C(F)(F)F)cc3)sc2n1` has an inhibition of 25.3%.
For `CCOC(=O)N1CCN(C(=O)C2CCN(S(=O)(=O)c3ccc(OCC)cc3)CC2)CC1`, the inhibition was 10.5%.
`COc1ccc(NC(=O)/C(Cl)=C(/Cl)S(=O)Cc2ccc(Cl)cc2)cn1` (stereo not given) showed an inhibition of 3.1%.
For `CC(=O)N1CC=C2C(C#N)=C(N)C(C#N)(C#N)C(CCc3ccccc3)C2C1` (stereo not given), the inhibition was -5.1%.
In the case of `N#C/C(=C/c1ccc(N2CCCCC2)o1)c1cccc(F)c1`, the inhibition is reported as 55.7% (active).
Compound `O=C(CCCN1C(=O)/C(=C\c2ccccc2)SC1=S)Nc1ccc(O)cc1` has an inhibition of 23.5%.
`N#CC(C#N)=C1C=C2C=C(N3CCCCC3)CCC2CC1` (stereo not given) gave an inhibition of 11.2%.
Work on `CC(C)NCCOCCOc1ccccc1F` yielded an inhibition of 12.6%.
`COC(=O)c1sc(N2C(=O)C(O)=C(C(=O)c3ccc(C)o3)C2c2ccc([N+](=O)[O-])cc2)nc1C` (stereo not given) gave an inhibition of -3.4%.
`COC(=O)c1cc(-c2ccc(Cl)cc2)n[nH]1` was tested, and the inhibition was 10.8%.
`Cc1nn(C(C)C(=O)NCCc2ccco2)c(=O)c2nn(-c3ccccc3)c(C)c12` (stereo not given) showed an inhibition of -4%.
With `CC(C)c1ccc(/C=C2\NC(=S)N(Cc3cccnc3)C2=O)cc1` the inhibition was -2.8%.
With `Cc1ccc(CNC(=O)CSc2nc3ccsc3c(=O)n2Cc2ccc(C(=O)O)cc2)cc1` the inhibition was -4.6%.
Work on `O=C(NCc1nnc(SCc2ccccc2)n1-c1ccccc1)C12CC3CC(CC(C3)C1)C2` yielded an inhibition of -5.7%.
With `CN(C)c1nc(N2CCN(c3ccccc3)CC2)c(C#N)c(=O)o1` the inhibition was 16.3%.
For `C=CCn1c(SCC(=O)Nc2ccc(Cl)cn2)nnc1C1CC1`, the inhibition was -2.5%.
For `Cn1cc(/C=C/c2cc[n+](C)cc2)c2cc(Cl)ccc21`, the inhibition was 54.7% (active).
In the case of `CCC(NC(=S)NC1CCCCC1)c1ccccc1` (stereo not given), the inhibition is reported as -4.4%.
For `CCOC(=O)c1c(-c2ccccc2)csc1NC(=O)/C(C#N)=C/c1ccc(OC)c(OC)c1`, the inhibition was -10.8%.
In the case of `O=C(COC(=O)Cn1cnc2ccccc2c1=O)Nc1cc(Cl)ccc1[N+](=O)[O-]`, the inhibition is reported as -6.5%.
Compound `Cc1ccccc1COc1ccc2oc(C)c(C(=O)O)c2c1` has an inhibition of -10.4%.
`COc1cccc(Cn2cccc(NC(=O)NCc3ccccc3)c2=O)c1` showed an inhibition of -1%.
For `CC(=O)N(C1=C(O)c2ccccc2C(=O)C1=O)C1CCCCC1`, the inhibition was -5.2%.
Compound `CC(C)COc1ccc(-c2nnc(-c3ccncc3)o2)cc1` has an inhibition of 2.8%.
For `CCCc1c(O)nc(SCC(=O)NCc2ccco2)[nH]c1=O`, the inhibition was -14.7%.
With `C=CCCCCCCCCc1nc(=S)[nH][nH]1` the inhibition was -18.8%.
`O=C(Nc1ccccn1)C1(c2ccccc2)CCCC1` gave an inhibition of 3%.
`O=C(NCCN1CCN(c2ccccc2)CC1)C1CCN(S(=O)(=O)N2CCOCC2)CC1` showed an inhibition of 17.1%.
`Cc1ccc(NC(=O)c2nc[nH]c2C(=O)N[C@@H](C)c2ccccc2)cc1` gave an inhibition of 53.8%.
`Cc1ccc(C)c2c1[nH]c1ccccc12` gave an inhibition of 15.5%.
`Cc1oc(-c2ccc(Cl)cc2)nc1CS(=O)CC(=O)NCCCN(C)C1CCCCC1` (stereo not given) showed an inhibition of -9.6%.
For `CN1CC=C2C(C#N)=C(N)C(C#N)(C#N)C(Cc3ccccc3)C2C1` (stereo not given), the inhibition was 53.4% (active).
In the case of `COc1ccc(/C=C2\Cc3ccccc3C2=O)cc1OC`, the inhibition is reported as 10.6%.
For `Cc1ccc(C2=NN(S(C)(=O)=O)C(c3ccc4c(c3)OCO4)C2)cc1` (stereo not given), the inhibition was 6.3%.
With `CC(=O)N1CC=C2C(C#N)=C(N)C(C#N)(C#N)[C@H](c3ccoc3)[C@H]2C1` the inhibition was 2.7%.
`CCc1nnc(NS(=O)(=O)c2ccc(NC(=S)NC(=O)/C=C/c3ccccc3)cc2)s1` showed an inhibition of -2.9%.
`O=C(Nc1nc(-c2cccc([N+](=O)[O-])c2)cs1)C(c1ccccc1)c1ccccc1` was tested, and the inhibition was 0.8%.
In the case of `CC(C)C(C)NC(=O)CN1C(=O)NC2(CCc3ccccc32)C1=O` (stereo not given), the inhibition is reported as 9.4%.
Work on `FC(F)(F)c1cnc(-c2cnc3c(-c4ccc(Cl)cc4)cnn3c2)c(Cl)c1` yielded an inhibition of 2.1%.
For `COc1ccc(/C=c2\s/c(=C/C(=O)c3ccc(C)cc3)[nH]c2=O)cc1OC`, the inhibition was 8.2%.
With `CCCCOC(=O)c1ccc(NC(=O)c2cc(Cl)c(Cl)cc2C(=O)O)cc1` the inhibition was -5.9%.
`COc1ccc2nc(N=NC3=C(O)CC(C)(C)CC3=O)sc2c1` showed an inhibition of 0.7%.
